This passage reports inhibition results from ChEMBL document CHEMBL1961873, “Compounds: GSK PKIS; Assays: Nanosyn kinase panel” (2012).

Assay [1] has as its target Sphingosine kinase 1 (Homo sapiens) (UniProt Q9NYA1). The following applies: at 1 µM.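 Note: mean SPHK1 inhibition value reported from the GSK PKIS kinase panel screen.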
Assay [2] has as its target T1, Sphingosine kinase 2 (Homo sapiens) (UniProt Q9NRA0).
T1 sequence (whole entry): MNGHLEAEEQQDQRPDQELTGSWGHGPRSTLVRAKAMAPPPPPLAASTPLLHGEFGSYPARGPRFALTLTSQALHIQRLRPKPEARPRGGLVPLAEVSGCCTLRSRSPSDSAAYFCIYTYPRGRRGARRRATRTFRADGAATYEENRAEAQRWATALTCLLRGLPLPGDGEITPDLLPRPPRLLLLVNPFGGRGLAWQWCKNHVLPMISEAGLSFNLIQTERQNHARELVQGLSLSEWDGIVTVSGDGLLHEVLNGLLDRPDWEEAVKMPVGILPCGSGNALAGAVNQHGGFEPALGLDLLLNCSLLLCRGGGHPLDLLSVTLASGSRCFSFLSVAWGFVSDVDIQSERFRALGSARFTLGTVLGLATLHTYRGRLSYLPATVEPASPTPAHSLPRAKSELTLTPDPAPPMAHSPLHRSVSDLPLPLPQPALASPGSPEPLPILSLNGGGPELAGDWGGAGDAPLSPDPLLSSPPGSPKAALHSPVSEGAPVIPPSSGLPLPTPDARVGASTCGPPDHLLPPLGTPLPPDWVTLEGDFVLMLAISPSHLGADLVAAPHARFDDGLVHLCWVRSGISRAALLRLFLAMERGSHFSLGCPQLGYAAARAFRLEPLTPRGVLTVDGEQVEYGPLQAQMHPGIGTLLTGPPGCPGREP
The note with it: at 0.1 µM.

For assay [3], the target named is T1, Sphingosine kinase 2 (Homo sapiens). The note with it: at 1 µM.
The target in assay [4] is Casein kinase II subunit alpha (Homo sapiens) (UniProt P68400). The note with it: at 0.1 µM.
Sequence of Casein kinase II subunit alpha (Homo sapiens) (P68400 whole entry, looked up): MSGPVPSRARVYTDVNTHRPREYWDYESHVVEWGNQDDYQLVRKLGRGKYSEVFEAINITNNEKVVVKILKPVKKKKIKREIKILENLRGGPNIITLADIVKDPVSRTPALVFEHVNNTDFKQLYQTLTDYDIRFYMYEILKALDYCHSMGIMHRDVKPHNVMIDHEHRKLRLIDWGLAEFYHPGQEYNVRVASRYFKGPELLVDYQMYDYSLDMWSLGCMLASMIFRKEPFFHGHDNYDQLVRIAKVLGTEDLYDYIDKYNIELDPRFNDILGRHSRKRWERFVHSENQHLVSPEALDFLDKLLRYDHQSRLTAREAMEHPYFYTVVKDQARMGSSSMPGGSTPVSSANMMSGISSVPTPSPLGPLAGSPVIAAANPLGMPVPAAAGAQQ
The target is the same in assay [5]. The following applies: at 1 µM.
Assay [6] concerns the target T2, Inhibitor of nuclear factor kappa-B kinase subunit alpha (Homo sapiens) (UniProt O15111).
T2 sequence (whole entry): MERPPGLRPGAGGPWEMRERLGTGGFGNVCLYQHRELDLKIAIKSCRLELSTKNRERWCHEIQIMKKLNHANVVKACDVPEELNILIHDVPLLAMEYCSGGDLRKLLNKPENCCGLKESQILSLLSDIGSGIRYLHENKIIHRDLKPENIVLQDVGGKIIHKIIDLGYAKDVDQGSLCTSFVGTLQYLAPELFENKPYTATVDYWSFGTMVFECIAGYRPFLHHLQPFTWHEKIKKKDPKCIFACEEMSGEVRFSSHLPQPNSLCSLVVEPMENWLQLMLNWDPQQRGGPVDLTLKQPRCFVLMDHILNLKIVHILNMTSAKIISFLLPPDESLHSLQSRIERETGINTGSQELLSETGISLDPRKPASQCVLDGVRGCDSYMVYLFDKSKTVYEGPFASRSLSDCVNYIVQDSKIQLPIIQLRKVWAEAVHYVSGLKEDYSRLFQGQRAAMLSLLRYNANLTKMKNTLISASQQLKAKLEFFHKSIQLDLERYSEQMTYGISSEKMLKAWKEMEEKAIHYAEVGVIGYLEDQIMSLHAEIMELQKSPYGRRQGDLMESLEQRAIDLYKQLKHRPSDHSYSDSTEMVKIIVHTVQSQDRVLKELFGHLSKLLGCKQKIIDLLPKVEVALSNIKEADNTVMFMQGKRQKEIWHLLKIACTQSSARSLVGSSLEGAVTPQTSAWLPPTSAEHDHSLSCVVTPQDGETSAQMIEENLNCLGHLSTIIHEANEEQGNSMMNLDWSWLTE
The following applies: at 0.1 µM.

Assay [7] has as its target T2, Inhibitor of nuclear factor kappa-B kinase subunit alpha (Homo sapiens). The note with it: at 1 µM.
For assay [8], the target named is T3, Inhibitor of nuclear factor kappa-B kinase subunit beta (Homo sapiens) (UniProt O14920).
T3 sequence (whole entry): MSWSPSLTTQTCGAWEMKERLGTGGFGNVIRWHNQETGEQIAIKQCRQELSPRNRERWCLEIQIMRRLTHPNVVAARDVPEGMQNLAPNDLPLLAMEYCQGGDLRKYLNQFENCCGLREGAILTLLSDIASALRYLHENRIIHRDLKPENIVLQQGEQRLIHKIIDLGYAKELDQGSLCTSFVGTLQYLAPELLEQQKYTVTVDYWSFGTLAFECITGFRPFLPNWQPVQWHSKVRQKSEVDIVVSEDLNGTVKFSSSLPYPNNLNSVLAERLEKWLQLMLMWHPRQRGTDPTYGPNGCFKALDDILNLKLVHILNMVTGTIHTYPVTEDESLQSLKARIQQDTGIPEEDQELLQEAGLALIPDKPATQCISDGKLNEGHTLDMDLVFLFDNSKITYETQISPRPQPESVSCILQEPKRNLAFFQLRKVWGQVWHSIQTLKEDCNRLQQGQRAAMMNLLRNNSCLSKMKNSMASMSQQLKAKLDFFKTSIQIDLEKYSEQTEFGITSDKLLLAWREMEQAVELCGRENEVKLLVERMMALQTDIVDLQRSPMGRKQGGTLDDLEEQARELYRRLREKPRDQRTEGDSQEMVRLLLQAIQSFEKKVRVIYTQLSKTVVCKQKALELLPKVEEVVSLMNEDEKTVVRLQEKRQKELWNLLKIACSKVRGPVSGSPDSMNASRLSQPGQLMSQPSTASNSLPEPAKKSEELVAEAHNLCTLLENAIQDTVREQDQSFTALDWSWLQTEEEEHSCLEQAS
The note with it: at 0.1 µM.

Assay [9] has as its target T3, Inhibitor of nuclear factor kappa-B kinase subunit beta (Homo sapiens). The following applies: at 1 µM.
For assay [10], the target named is T4, Inhibitor of nuclear factor kappa-B kinase subunit epsilon (Homo sapiens) (UniProt Q14164).
T4 sequence (whole entry): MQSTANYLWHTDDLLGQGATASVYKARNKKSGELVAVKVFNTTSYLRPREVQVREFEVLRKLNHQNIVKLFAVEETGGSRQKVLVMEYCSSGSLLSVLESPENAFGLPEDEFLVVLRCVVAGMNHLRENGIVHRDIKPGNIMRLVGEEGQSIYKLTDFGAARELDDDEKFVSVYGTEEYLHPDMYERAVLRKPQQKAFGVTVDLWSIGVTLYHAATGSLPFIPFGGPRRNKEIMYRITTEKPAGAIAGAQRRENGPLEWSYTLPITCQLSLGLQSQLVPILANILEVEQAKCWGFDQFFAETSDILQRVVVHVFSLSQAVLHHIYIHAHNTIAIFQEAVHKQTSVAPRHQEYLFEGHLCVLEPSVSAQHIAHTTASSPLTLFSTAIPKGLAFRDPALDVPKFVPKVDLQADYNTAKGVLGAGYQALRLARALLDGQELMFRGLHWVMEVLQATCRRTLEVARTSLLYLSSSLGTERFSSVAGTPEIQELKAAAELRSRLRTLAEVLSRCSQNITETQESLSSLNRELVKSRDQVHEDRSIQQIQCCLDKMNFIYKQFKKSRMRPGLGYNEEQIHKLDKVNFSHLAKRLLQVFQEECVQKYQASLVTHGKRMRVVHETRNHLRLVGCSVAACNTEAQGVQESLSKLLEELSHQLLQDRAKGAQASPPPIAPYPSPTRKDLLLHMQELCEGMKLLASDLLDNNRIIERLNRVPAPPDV
The following applies: at 0.1 µM.

Assay [11] concerns the target T4, Inhibitor of nuclear factor kappa-B kinase subunit epsilon (Homo sapiens). The note with it: at 1 µM.
The target of assay [12] is T5, Serine/threonine-protein kinase Nek1 (Homo sapiens) (UniProt Q96PY6).
T5 sequence (whole entry): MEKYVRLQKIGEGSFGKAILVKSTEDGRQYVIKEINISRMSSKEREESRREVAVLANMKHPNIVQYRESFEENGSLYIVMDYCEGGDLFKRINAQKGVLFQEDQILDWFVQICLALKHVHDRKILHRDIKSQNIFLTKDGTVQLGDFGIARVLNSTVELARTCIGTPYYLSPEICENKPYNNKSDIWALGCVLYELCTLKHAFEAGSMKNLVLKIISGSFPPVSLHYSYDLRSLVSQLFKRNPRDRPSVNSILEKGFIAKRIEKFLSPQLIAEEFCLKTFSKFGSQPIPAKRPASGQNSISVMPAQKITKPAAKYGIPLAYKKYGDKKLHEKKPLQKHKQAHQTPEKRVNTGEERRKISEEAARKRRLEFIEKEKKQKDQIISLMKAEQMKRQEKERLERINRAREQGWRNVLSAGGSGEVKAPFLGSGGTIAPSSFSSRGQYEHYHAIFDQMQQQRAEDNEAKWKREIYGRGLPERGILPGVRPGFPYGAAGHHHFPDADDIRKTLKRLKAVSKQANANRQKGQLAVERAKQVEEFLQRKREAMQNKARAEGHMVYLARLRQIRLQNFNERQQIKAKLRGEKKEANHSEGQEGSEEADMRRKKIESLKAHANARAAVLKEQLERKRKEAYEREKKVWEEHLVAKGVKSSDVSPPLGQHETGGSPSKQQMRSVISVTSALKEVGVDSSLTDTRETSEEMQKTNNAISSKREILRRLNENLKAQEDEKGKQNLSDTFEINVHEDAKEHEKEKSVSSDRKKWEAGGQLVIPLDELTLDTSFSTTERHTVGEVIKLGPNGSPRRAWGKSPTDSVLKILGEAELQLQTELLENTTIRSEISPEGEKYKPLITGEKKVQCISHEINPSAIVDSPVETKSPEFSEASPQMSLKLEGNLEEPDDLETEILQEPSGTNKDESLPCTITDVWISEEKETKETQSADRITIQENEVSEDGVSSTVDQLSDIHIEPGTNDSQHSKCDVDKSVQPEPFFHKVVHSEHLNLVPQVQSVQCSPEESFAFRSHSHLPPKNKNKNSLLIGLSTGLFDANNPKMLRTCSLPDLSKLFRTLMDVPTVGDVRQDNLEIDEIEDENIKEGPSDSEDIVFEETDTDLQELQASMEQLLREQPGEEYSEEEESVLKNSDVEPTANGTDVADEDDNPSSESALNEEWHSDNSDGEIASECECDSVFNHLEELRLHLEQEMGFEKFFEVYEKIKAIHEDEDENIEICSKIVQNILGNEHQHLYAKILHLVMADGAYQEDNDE
The following applies: at 0.1 µM.

Assay [13] addresses T5, Serine/threonine-protein kinase Nek1 (Homo sapiens). The following applies: at 1 µM.
Assay [14] deals with T6, Serine/threonine-protein kinase Nek2 (Homo sapiens) (UniProt P51955).
T6 sequence (whole entry): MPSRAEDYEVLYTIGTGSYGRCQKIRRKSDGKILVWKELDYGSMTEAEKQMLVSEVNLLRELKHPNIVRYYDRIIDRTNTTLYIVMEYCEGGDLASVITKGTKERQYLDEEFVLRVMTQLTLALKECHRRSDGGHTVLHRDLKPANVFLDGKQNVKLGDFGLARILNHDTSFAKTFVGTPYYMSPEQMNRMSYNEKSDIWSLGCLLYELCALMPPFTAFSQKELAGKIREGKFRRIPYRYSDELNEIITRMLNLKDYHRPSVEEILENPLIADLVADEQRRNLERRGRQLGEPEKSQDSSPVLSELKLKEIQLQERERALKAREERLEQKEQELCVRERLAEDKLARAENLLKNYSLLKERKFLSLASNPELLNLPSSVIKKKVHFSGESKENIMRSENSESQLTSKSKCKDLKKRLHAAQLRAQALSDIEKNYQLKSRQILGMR
The following applies: at 0.1 µM.

Assay [15] deals with T6, Serine/threonine-protein kinase Nek2 (Homo sapiens). The following applies: at 1 µM.
The target in assay [16] is Serine/threonine-protein kinase Nek6 (Homo sapiens) (UniProt Q9HC98). The note with it: at 0.1 µM.
Sequence of Serine/threonine-protein kinase Nek6 (Homo sapiens) (Q9HC98 whole entry): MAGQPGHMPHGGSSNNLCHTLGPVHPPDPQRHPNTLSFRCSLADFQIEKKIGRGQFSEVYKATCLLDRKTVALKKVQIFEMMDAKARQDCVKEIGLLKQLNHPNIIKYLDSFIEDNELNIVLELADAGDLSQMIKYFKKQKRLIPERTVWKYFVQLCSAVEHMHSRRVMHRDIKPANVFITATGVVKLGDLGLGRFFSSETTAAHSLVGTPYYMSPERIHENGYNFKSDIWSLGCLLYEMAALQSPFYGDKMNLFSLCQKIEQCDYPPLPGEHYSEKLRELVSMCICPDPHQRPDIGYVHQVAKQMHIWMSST
The target is the same in assay [17]. The note with it: at 1 µM.
In assay [18] the target is Serine/threonine-protein kinase Nek7 (Homo sapiens) (UniProt Q8TDX7). The note with it: at 0.1 µM.
Sequence of Serine/threonine-protein kinase Nek7 (Homo sapiens) (Q8TDX7 whole entry, looked up): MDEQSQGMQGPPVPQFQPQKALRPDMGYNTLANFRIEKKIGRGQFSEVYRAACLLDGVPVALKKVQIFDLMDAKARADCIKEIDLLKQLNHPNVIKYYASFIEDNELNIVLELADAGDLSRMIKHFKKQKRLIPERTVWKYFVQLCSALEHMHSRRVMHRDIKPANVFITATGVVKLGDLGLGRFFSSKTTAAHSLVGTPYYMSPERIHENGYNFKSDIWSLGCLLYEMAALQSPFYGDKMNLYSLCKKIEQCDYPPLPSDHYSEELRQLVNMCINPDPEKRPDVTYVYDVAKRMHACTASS
The target is the same in assay [19]. The following applies: at 1 µM.
The target in assay [20] is T7, Serine/threonine-protein kinase Nek9 (Homo sapiens) (UniProt Q8TD19).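 Note: reported value is the mean percent inhibition of NEK9.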
T7 sequence (whole entry): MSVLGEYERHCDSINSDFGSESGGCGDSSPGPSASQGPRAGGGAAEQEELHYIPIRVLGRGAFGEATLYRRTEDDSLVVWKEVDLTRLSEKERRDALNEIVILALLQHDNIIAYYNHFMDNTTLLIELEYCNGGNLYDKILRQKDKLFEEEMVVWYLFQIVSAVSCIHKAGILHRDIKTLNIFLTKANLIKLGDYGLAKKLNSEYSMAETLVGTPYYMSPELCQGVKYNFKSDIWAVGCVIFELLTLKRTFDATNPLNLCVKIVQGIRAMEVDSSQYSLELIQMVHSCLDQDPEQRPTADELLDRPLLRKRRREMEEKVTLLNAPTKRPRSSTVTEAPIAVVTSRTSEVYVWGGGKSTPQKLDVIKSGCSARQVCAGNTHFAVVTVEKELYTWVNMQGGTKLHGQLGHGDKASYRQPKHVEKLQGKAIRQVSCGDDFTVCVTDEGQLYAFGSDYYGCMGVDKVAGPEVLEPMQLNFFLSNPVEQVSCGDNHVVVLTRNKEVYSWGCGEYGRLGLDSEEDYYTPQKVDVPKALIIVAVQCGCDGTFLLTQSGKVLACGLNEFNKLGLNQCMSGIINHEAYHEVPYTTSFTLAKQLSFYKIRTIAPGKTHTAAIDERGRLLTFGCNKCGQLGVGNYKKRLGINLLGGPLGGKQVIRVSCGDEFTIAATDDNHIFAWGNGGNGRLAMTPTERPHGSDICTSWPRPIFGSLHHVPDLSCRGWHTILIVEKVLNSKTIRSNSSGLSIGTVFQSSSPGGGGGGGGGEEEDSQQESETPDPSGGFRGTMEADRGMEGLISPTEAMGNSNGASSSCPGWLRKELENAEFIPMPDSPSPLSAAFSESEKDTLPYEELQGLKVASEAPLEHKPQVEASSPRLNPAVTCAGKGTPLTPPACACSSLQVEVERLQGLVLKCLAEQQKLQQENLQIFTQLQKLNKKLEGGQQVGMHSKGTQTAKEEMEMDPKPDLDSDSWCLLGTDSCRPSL
The note with it: at 0.1 µM.

Sequence of Sphingosine kinase 1 (Homo sapiens) (Q9NYA1 whole entry): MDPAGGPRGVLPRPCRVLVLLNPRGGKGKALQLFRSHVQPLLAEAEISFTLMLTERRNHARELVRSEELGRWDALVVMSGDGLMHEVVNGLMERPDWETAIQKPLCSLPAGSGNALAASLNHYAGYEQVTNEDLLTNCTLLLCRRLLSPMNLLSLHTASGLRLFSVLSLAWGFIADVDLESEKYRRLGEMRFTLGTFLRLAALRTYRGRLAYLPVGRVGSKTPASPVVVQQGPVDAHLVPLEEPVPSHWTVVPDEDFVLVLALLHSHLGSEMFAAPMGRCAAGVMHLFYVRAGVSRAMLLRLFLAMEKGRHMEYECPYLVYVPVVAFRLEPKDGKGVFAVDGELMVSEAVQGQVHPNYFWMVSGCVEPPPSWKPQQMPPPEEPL

For `O=S(=O)(CCNCc1ccc(-c2ccc3ncnc(Nc4ccc(OCc5cccc(F)c5)c(Cl)c4)c3c2)o1)c1ccccc1`, the inhibition in assay [1] was -5.05%; in assay [2], -0.55%; in [3], 0.69%; in assay [4], 10.6%; in assay [5], 5.49%; in assay [6], 2.96%. In addition, the inhibition in assay [7] is -0.88%; in [8], 6.77%; in assay [9] it was 7.07%; in [10], 12%; in assay [11], 7.29%; in assay [12] it was 3.48%. Moreover, the inhibition in [13] came out at 5.88%; in assay [14], 5.1%; in [15], 7.03%; in assay [16], 4.21%; in assay [17], 2.74%; in assay [18], 3.88%. Besides, the inhibition in assay [19] came out at 5.26%; in assay [20], 4.93%.

The term inhibition denotes the relative decrease from the control value, in per cent.
